# Screening data deposited in PubChem BioAssay by National Center for Advancing Translational Sciences (NCATS).
# NPC1 prom act: activators of NPC1 promoter; Huh7 NPC1 promoter luciferase reporter, 24 h; Potency, µM (top dose mostly 9.22 µM), actives largely listed as activators; 320,000 tested, 2.4% active; further: nearly all actives have a fitted effect of over 60% in size
#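 Stable NPC1-promoter luciferase Huh7 line; cpd (DMSO) 24 h, 37 °C, 5% CO2; Amplite luciferase reagent 10 min RT; luminescence readout. qHTS format.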
# Rab9 prom act: Rab9 promoter activation. Huh7 Rab9 promoter-luciferase reporter, luminescence, 24 h. Potency, µM (top dose mostly 9.22 µM), actives largely listed as activators. 320,000 tested, 2.8% active; further: nearly all actives have a fitted effect of over 60% in size
#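 Huh7 reporter line, Rab9 promoter upstream of luciferase. Compound exposure 24 h at 37 °C in reduced-serum medium with 10% FBS. Read-out: luminescence.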
# ELG1 genotoxic: induces genotoxicity in HEK293T cells with luciferase-tagged ELG1; Potency, µM (top dose mostly 46 µM), actives largely listed as activators; 330,000 tested, 1.3% active; HEK293T ELG1-luciferase reporter, luminescence, 16 h; AID 504466; further: nearly all actives have a fitted effect of over 60% in size
#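 Cells (2,000/well) expressing the ELG1-luciferase fusion are dosed by pin tool and kept 16 hr at 37 °C, 5% CO2. Signal comes from ONE-Glo luciferase reagent after 30 min at room temperature.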
# KinaseGlo FLuc: counter-screen: inhibitors of Kinase-Glo firefly luciferase. Kinase-Glo luciferase, ATP luminescence, 8 min. Potency, µM (doses to about 38.3 µM), most hits filed as inhibitors. 200,000 tested, 0.28% active. AID 1379; further: nearly all actives have a fitted effect of over 60% in size
#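 Kinase-Glo luciferase light output from ATP and luciferin was measured with 10 uM ATP, within the enzyme's linear range. Buffer: 50 mM imidazole pH 7.2, 50 mM KCl, 7 mM MgCl2, 0.01% Tween 20, 0.05% BSA; luminescence read after 8 min at ambient temperature.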
# SMN2 splice up: enhancers of SMN2 splice variant expression. HEK293 SMN2-luciferase splicing reporter, luminescence, 30-36 h. Potency, µM (titrated, usually from 46.1 µM), usual class: activators. 210,000 tested, 2.8% active. AID 1458; further: nearly all actives have a fitted effect of over 55% in size
#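 HEK293 cells carry an SMN2 minigene-luciferase reporter in which exon 7 inclusion puts luciferase in frame. Cells were seeded at 2000 cells/well, attached for 10-12 hours, then exposed to compounds for 30-36 hours at 37C before ONE-Glo luminescence.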
# FLuc modulator: firefly luciferase modulation, counter-screen for miR-21 project | P08659 | purified FLuc, Km substrates, luminescence inhibition | Potency, µM (highest dose often 57.5 µM), actives largely listed as inhibitors | 360,000 tested, 6.9% active | AID 588342; further: nearly all actives have a fitted effect of over 55% in size
# Target sequence (P08659 whole entry, looked up): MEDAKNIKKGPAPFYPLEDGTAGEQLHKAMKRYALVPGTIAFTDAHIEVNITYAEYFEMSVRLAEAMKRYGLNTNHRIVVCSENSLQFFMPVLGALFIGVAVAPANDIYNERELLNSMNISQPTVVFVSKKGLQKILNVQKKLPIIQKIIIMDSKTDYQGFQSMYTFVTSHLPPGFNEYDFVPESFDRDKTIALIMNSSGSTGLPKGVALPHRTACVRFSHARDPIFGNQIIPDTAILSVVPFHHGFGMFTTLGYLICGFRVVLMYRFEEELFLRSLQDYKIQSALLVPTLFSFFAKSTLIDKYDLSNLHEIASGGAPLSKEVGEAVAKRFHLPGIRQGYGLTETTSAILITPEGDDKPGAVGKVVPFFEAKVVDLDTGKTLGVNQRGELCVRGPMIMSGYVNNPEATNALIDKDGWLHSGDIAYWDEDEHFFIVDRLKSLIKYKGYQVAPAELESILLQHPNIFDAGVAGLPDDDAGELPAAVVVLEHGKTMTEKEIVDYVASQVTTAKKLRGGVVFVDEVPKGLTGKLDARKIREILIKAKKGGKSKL
#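 Purified P. pyralis luciferase, 10 nM final, with Km-level 10 uM D-luciferin and 10 uM ATP in 50 mM Tris acetate pH 7.5, 10 mM Mg acetate, 0.01% Tween-20, 0.05% BSA; 6-point qHTS titration about 60 µM downward; luminescence read.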
# A number is an active result; 0 = inactive; ? = inconclusive; - = no result given; [ ] = remark or other dose. Only some compounds are listed: those with a hit (about 7.5% of all), similar ones and a draw of the others. The call rests on the fitted dose curve; in most records, active means well fitted curve in the direction sought with a large enough effect; inconclusive means small, poorly fitted or top-dose-only effect, or another doubt; inactive means no such curve, though single readings can be large; an effect the other way counts as inactive or inconclusive.
SMILES,NPC1 prom act,Rab9 prom act,ELG1 genotoxic,KinaseGlo FLuc,SMN2 splice up,FLuc modulator
Oc1[nH]c2ccccc2c1C=Nc1ccc2c(c1)OCCO2,?,1.4µM,?,-,-,0.85µM
CCc1nnc(NC(=O)c2nc(SCc3ccc(F)cc3)ncc2Cl)s1,-,-,-,-,0,12µM
COc1ccc(-c2nn(-c3ccccc3)cc2C(=O)O)cc1OC,0,0,0,0,0,15µM
Cc1sc2nc(-c3ccncc3)[nH]c(=O)c2c1-c1ccccc1,0,0,0,0,0,0
Cc1cc(C(=O)CN2C(=O)C(=O)N(CCC3=CCCCC3)C2=O)c(C)n1C,-,-,0,-,-,-
COCC(C)n1c(C)cc(C(=O)CSc2nnnn2C2CCCC2)c1C (stereo unspecified),?,?,?,-,-,4.26µM
CC(C)Cc1csc(NC(=O)c2ccc(Br)cc2)c1C(=O)O,0,0,0,-,-,27µM
O=C(c1ccc(F)cc1)c1cnc(Nc2ccccc2)s1,2µM,1.3µM,?,0,-,0.6µM
CN(NC(=O)c1ccccc1F)c1ncccc1[N+](=O)[O-],0,0,0,-,-,0
COc1ccc(/C=N/NC(=O)Nc2nonc2N)cc1,0,0,?,0,10µM,?
COc1cc(/C=N/NC(=O)c2nc(C)cc(C)n2)ccc1O,0,0,0,0,?,?
Cc1ccc(NC(=O)C2CCCN(c3nnc(C)c4c(C)n(-c5ccccc5)nc34)C2)c(Cl)c1 (stereo unspecified),-,-,-,-,-,0
Cc1ccc(C)c(CNc2ccc(S(=O)(=O)N3CCCCC3)cc2)c1,0,0,0,-,-,0
CCOC(=O)c1c(S(=O)(=O)NCC(=O)Nc2cccc(SC)c2)c(C)n(C)c1C,-,-,-,-,-,0
CC(C)(C)C(=O)/C=c1\[nH]c(=O)/c(=C\c2ccccc2F)s1,0,0,0,0,0,?
N#Cc1ccc(C(=O)CSc2n[nH]c(=O)n2Cc2ccco2)cc1,0,0,0,-,-,0
CCCCCN(C(=O)CCC(=O)OCc1cccc(Br)c1)c1c(N)n(CCCC)c(=O)[nH]c1=O,0,0,0,-,-,0
Cc1cccc(NC(=O)c2c(O)c3ccccc3n(C)c2=O)c1,2.82µM,2µM,?,-,-,?
COc1cccc(N2CCN(C(=O)c3ccc4ccccc4c3)CC2)c1,0,0,0,-,-,0
CCOc1ccc2nc(NC(=O)Nc3ccccc3)sc2c1,?,1.4µM,?,0,11µM,0.85µM
COC(=O)[C@@H](Cc1c[nH]c2ccccc12)NC(=O)c1ccc2c(c1)OCO2,0,0,?,-,-,0.477µM
CC(=O)Oc1cccc(/C=c2\sc3nc(-c4ccco4)nn3c2=O)c1,0,0,?,0,0,0
CC(C)COC(=O)N1CCN(S(=O)(=O)c2ccc3c(c2)CCC3)CC1,0,0,0,-,-,0
CCOC(=O)N/N=C/c1ccc(N(CC)CC)cc1O,0,0,?,0,?,24µM
COC(=O)c1ccccc1NC(=O)COc1ccccc1[N+](=O)[O-],0,0,0,0,0,0
SMILES,NPC1 prom act,Rab9 prom act,ELG1 genotoxic,KinaseGlo FLuc,SMN2 splice up,FLuc modulator
Cc1cc(C(=O)OCC(=O)NC2CCC(C)CC2)c(C)o1 (stereo unspecified),0,0,0,-,-,0
COc1cccc(C2=CC(c3cccs3)n3nnnc3N2)c1 (stereo unspecified),0,0,16µM,0,0,0
COc1cccc(C(=O)Nc2ccccc2C(=O)OCc2cc(=O)n3c(C)csc3n2)c1,-,-,-,-,-,0
COc1cc(C(=O)N/N=C(\C)c2ccc3c(c2)OCO3)cc(OC)c1OC,0,0,0,0,0,0
CCc1ccc(-c2nc(-c3ccncc3)no2)cc1,0.355µM,?,0.731µM,0,7.94µM,0.675µM
COc1ccc(C(=O)NC(=S)NNC(=O)c2ccccc2O)cc1,0,0,0,-,-,21.3µM
CC(=O)N1c2ccc(S(=O)(=O)NCC3CCC(C(=O)Nc4cccc(F)c4)CC3)cc2CC1C (stereo unspecified),-,-,-,-,-,0
COC(=O)N/N=C/c1cc(C)n(-c2ccc(F)cc2)c1C,0,0,?,0,0,23.9µM
CCOc1ccc(-c2cccc(NC(=O)c3ccco3)c2)nn1,0,0,0,-,-,21µM
CC(=O)c1ccc(NC(=O)Nc2ccncc2)cc1,0,0,0,0,0,0
COc1ccccc1CNc1ncnc2onc(-c3ccc(F)cc3)c12,-,-,-,-,-,0
Nc1nc(N)nc(COc2ccccc2)n1,?,4.47µM,?,?,11.2µM,?
COc1nc(C)ccc1-c1noc(-c2cccnc2)n1,?,?,?,-,-,23.9µM
C=C(C)Cn1c(SCC(=O)Nc2cc(C)ccc2C)nc2sc3c(c2c1=O)CCCC3,-,-,-,-,0,0
C/C(=N\Nc1ccccn1)c1ccc(S(=O)(=O)NCc2ccco2)cc1,0,0,0,0,0,?
COc1ccccc1-c1ccc(SCc2ccccc2F)nn1,0,?,0,0,0,13.5µM
Cc1cccc(NC(=O)C(c2ccccc2)N2Cc3ccccc3C2=O)c1C (stereo unspecified),-,-,-,-,-,0
NC(=S)c1ccc[n+]([C@@H]2O[C@@H](COP(=O)([O-])OP(=O)(O)OC[C@H]3O[C@@H](n4cnc5c(N)ncnc54)[C@H](OP(=O)(O)O)[C@H]3O)C(O)C2O)c1 (stereo partly specified),-,-,-,0,?,-
COc1cccc(/C=N/c2nc3ccccc3[nH]2)c1O,0,0,0,-,-,19µM
COc1ccc(Cl)cc1C(=O)NCC(=O)OCc1ccccc1,0,0,0,-,-,0
CCn1c(C(=O)N2CCCC(C(=O)N3CCN(c4ccccc4)CC3)C2)cc2sccc21 (stereo unspecified),-,-,-,-,0,0
CCn1cc(S(=O)(=O)c2cc(C)cc(C)c2)c(=O)c2cc(F)c(N3CCCC3)cc21,-,-,-,-,-,0
COC(=O)Cn1c(=NC(=O)c2ccc(Cl)s2)sc2cc(C)ccc21,?,?,?,0,3.98µM,0.135µM
Cc1cccc(Cn2cc(C(=O)Nc3ccc(S(N)(=O)=O)cc3)ccc2=O)c1,-,-,-,-,-,0
COc1cccc(NC(=O)Cn2cnc3c(oc4nc5c(cc43)CCCC5)c2=O)c1,0,0,?,-,-,0
Cc1cccc(C(=O)NNC(=O)c2ccc(Cl)cc2)c1O,?,?,9.2µM,0,15.8µM,10.7µM
